# Bioassay records: PubChem, National Center for Advancing Translational Sciences (NCATS)
# Shown are actives, neighbours in structure and some others; about 2.4% of the full set was active somewhere.
# D2 PAM-1 = positive allosteric modulators of human D2 dopamine receptor; P14416; 340,000 compounds, 0.34% hits; HEK293 T-REx D2, calcium flux, EC20 dopamine potentiation; potentiation, % at 10 µM;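 active = potentiation over 3 SD above the plate norm, cut at about 30% in these data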; note: 0% is about no effect
#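 Potentiation of an EC20 dopamine calcium response is measured in a force-coupled, tetracycline-inducible Hek293 Trex D2 line. Compound-only kinetic reads over 180 s flag agonists before dopamine addition.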
# D2 ag-1 = D2 dopamine receptor (human) agonism; P14416; 340,000 compounds, 0.53% hits; HEK293 T-REx D2 cells, calcium flux agonist mode; activation, % at 2 µM;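 active = activation over 3 SD above normal in the single-dose calcium agonist read, cut at about 30% in these data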; note: 0% is about no effect
#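 In this primary screen, compounds producing a positive calcium signal within 180 s of addition to tetracycline-induced, force-coupled HEK293 Trex D2 cells are flagged; cells are dye-loaded with a no-wash calcium kit beforehand.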
# D2 antagonist = antagonizes the human D2 dopamine receptor. HEK293 TREx D2 cells, calcium flux, dopamine EC80. inhibition, % at 10 µM. 340,000 compounds, 2% hits; in the data active = inhibition above about 30%; inactive = below that, where a call was filed; note: 0% is about no effect
#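 Calcium mobilization kinetics were recorded at 1 s intervals in tetracycline-induced HEK293 T-REx D2 cells, first for 180 s after compound addition and then 180 s after EC80 dopamine.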
# D2 PAM-2 = positive allosteric modulators of human D2 dopamine receptor; P14416; DiscoveRx D2 beta-arrestin cells, luminescence, 90 min; 100% = 57 uM dopamine signal; potentiation, % (concentration not given with the values); 360,000 compounds, 0.23% hits; AID 624464; in the data active = potentiation above about 50%; inconclusive = mostly about 30% to 49%
#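 PathHunter D2 cells, attached overnight at 37 deg C, received compound in DMSO plus dopamine at EC20 (50 nM final) for 90 min at 37 deg C. Beta-arrestin recruitment was read as luminescence after 1 h with detection reagent at ambient temperature.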
# D2 ag-2 = agonists of human D2 dopamine receptor (beta-arrestin). P14416. DiscoveRx PathHunter D2 beta-arrestin, luminescence, 90 min; 100% = 57 uM dopamine signal. activation, % (no concentration beside the values). 360,000 compounds, 0.084% hits; in the data active = activation above about 40%; inconclusive = between about 15% and that limit
#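 Agonist mode: compounds alone added to overnight-plated D2 PathHunter cells for 90 min at 37 C, with 57 uM final dopamine (EC100) defining full response. Beta-arrestin recruitment detected by chemiluminescent reagent, read after 1 h at ambient temperature.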
# D3 ag = confirmation of human D3 dopamine receptor agonists, beta-arrestin; shares compounds with D2 ag-1; DiscoveRx D3 beta-arrestin cells, luminescence, 90 min; Potency, µM (doses to about 76.9 µM), without a hit: at the highest dose activation, hits mostly activators; 2,300 compounds, 4% hits; AID 720506;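 note: potency is the fitted concentration of half-maximal effect; 100% = dopamine control response; nearly all actives have a fitted effect of over 70% in size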
# Target sequence (P35462 whole entry, looked up): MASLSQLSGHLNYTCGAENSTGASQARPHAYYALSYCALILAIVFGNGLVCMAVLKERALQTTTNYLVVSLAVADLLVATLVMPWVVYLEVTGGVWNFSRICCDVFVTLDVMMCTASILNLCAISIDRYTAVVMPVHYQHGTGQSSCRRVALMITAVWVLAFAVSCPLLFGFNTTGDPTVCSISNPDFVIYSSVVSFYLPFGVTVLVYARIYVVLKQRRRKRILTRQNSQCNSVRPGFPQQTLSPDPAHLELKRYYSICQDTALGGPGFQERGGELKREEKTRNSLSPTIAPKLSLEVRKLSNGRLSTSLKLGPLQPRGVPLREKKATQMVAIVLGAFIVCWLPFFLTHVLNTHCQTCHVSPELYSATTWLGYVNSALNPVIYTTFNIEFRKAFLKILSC
# D2 ag-3 = activates human D2 dopamine receptor in D3 counterscreen; DiscoveRx PathHunter D2 beta-arrestin, luminescence, 90 min; response scale: percent relative to full dopamine signal; shares compounds with D2 ag-1; 2,300 compounds, 5.9% hits; Potency, µM (highest dose often 76.9 µM), for the others: top-dose activation, actives largely listed as activators; note: potency is the fitted concentration of half-maximal effect; % of control where 0% means no effect; nearly all actives have a fitted effect of over 70% in size
# * hit, by the source's call; ? = inconclusive; nt = not tested or not shown. Unless noted, calls come from the whole dose curve; as a rule, active = well fitted activation curve with a large enough effect; inconclusive = small, poorly fitted or top-dose-only effect; inactive = flat fitted curve, though single readings scatter.
SMILES,D2 PAM-1,D2 ag-1,D2 antagonist,D2 PAM-2,D2 ag-2,D3 ag,D2 ag-3
O=C(c1ccc(Cl)cc1)c1ccccc1C(=O)N1CCOCC1,8,0,0,-2,-1,nt,nt
COc1ccc2ccccc2c1/C=N/NC(=O)c1ccccc1F,3,3,-3,-13,-7,nt,nt
O=C(COc1ccccc1)NCC(c1ccco1)N1CCN(c2ccccc2)CC1 (configuration not stated),7,1,-11,-4,-1,1%,12%
O=C(NCC(c1ccco1)N1CCN(c2ccccc2)CC1)c1cccs1 (configuration not stated),12,5,27,-7,11,14%,17%
COC(=O)c1ccc(C(=O)OC)c(NC(=S)N2CCN(c3ccccn3)CC2)c1,-8,51*,15,1,1,6%,2%
S=C(NCc1ccccn1)Nc1ccccc1,8,0,12,-3,1,0%,0%
Nc1cc(=O)nc(SCC(=O)Nc2ccc(F)cc2)n1-c1cccc(Cl)c1,0,nt,nt,nt,nt,nt,nt
COc1ccc(C=NCC2OCCc3ccccc32)cc1OC (configuration not stated),-23,47*,-4,0,-2,8%,13%
CCc1ccc(N(CC(=O)NC(C)(C)CC)C(=O)CCC(=O)Nc2nccs2)cc1,-10,0,0,-4,-5,nt,nt
CCCCNC(=O)C1(C)CCCCN1C(=O)c1ccc2c(c1)C(C)(C)CCC2(C)C (configuration not stated),nt,nt,nt,-8,-1,nt,nt
CCOC(=O)C1(Cc2cccc(F)c2)CCN(CCCn2cccn2)CC1,-22,43*,-24,-23,0,-9%,0%
Cc1cc(C)c(S(=O)(=O)N2CCN(C(=O)N3CCCCC3)CC2)c(C)c1,7,0,0,1,-3,nt,nt
C=CCn1c(SCn2nnc3ccccc3c2=O)nnc1-c1ccc(F)cc1,8,0,-6,-1,2,nt,nt
O=C(NCCc1ccccc1)c1ccc2c(c1)N(Cc1ccccc1)C(=O)c1ccccc1S2=O (configuration not stated),-5,nt,nt,nt,nt,nt,nt
COc1ccccc1NC(=O)Nc1ccc(N2CCOCC2)cc1,-23,0,4,-4,-2,nt,nt
Cc1ccc(NC2=NCC(=O)N2Cc2cccs2)cc1C,nt,nt,nt,1,-4,1%,2%
Cc1cc(C)c2c(CC(=O)Nc3nnc(C(C)C)s3)coc2c1,-6,0,nt,nt,nt,nt,nt
O=C(Cc1csc(Nc2nc(=S)[nH]c3ccccc23)n1)NCCCN1CCN(c2ccccc2F)CC1,-19,47*,67*,-28,13,9%,15%
COc1ccc(C(c2nnnn2C2CCCCC2)N2CCN(c3ccc(OC)cc3)CC2)cc1 (configuration not stated),3,0,-8,-21,-4,nt,nt
O=C(NCc1cccc(Br)c1)C1CCCCN1S(=O)(=O)c1ccc(F)cc1 (configuration not stated),-6,1,nt,nt,nt,nt,nt
Cn1c(SCC(=O)Nc2ccc3c(c2)OCCO3)nnc1-c1ccccn1,6,0,-12,3,0,nt,nt
COc1ccc(CC(=O)Nc2ccc(F)c(F)c2F)cc1S(=O)(=O)N1CCOCC1,5,1,6,-3,-2,4%,7%
CCOc1ccc(NC(=O)CN(C)C(=O)CCC2CCCCC2)cc1OCC,6,-1,12,-16,2,-4%,1%
Cc1ccc(CN2CCC(C)(Oc3cccc(Cl)c3)C2)cc1 (configuration not stated),nt,nt,nt,-30,5,nt,nt
Cc1ncsc1CCOC(=O)c1ccc(N2CCOCC2)c([N+](=O)[O-])c1,15,2,28,-8,1,?,?
SMILES,D2 PAM-1,D2 ag-1,D2 antagonist,D2 PAM-2,D2 ag-2,D3 ag,D2 ag-3
CCN(CC)CCCNC(=O)CC1Sc2ccccc2NC1=O (configuration not stated),-10,22,17,-5,1,-13%,6%
COC(=O)CN(c1ccccc1F)S(=O)(=O)c1ccccc1,-5,-4,-10,8,-3,nt,nt
O=C(CCNS(=O)(=O)c1ccccc1C(F)(F)F)N1CCCCCCC1,-3,0,3,-2,-2,1%,-2%
O=C(NC(=S)N1CCN(C/C=C/c2ccccc2)CC1)c1ccco1,-18,48*,9,-15,-5,1%,-2%
CCc1ccccc1NC(=O)CCn1cccn1,5,0,nt,nt,nt,nt,nt
Cc1ccc(CN2CCC(CNc3ncnc4onc(-c5ccc(F)cc5)c34)CC2)cc1,-9,1,nt,nt,nt,nt,nt
OCCN1CCN(CCOc2cccc(Cl)c2)CC1,-23,33*,76*,-29,3,?,4%
CCNC(=O)c1c(C)oc2ncn(C)c(=O)c12,4,0,nt,nt,nt,nt,nt
CCc1cccc(NC(=O)c2cnc(SC)nc2-c2ccccc2)c1,5,-1,nt,nt,nt,nt,nt
O=C(Nc1ccn(CC(=O)N2CCN(c3ccccn3)CC2)c(=O)n1)OCc1ccccc1,8,0,-3,2,-2,-2%,0%
CCC1CCc2c(sc(NC(=O)C3CC=CCC3C(=O)O)c2C#N)C1 (configuration not stated),-19,62*,29,8,?,16µM*,?
CCOc1ccc(/C=N/NC(=O)c2nnn(-c3nonc3N)c2-c2cccs2)cc1,5,7,16,-3,3,1%,-5%
CCCc1ccc(OCC(O)CN2CCc3ccccc3C2)cc1 (configuration not stated),nt,nt,nt,-83,1,nt,nt
CCOc1ccccc1C1CC(=O)Nc2c1c(=O)n(C)c1ncnn21 (configuration not stated),14,0,nt,nt,nt,nt,nt
CC1CCN(c2ccc(C(=O)NCc3ccco3)cc2[N+](=O)[O-])CC1,2,0,6,-14,-1,-10%,-11%
